Compound activity deposited in PubChem BioAssay by National Center for Advancing Translational Sciences (NCATS).
An excerpt weighted towards active compounds, which were near 19% of everything screened.
Shiga inhibitor: blocks Shiga toxin action in Vero cells. Vero cells, Shiga toxin protein synthesis inhibition reporter. inhibition, % at 38.7 µM. hit rate 9.2% among 290,000. AID 2315; in the data active = inhibition mostly above about 28%, no sharp cut-off; inactive = mostly below about 43%
AMA1-RON2 inh: inhibitors of Plasmodium falciparum AMA1-RON2 interaction; Potency, µM (top dose mostly 58.2 µM), usual class: inhibitors; AlphaScreen AMA1-biotinylated RON2 peptide binding; hit rate 0.2% among 360,000; note: nearly all actives have a fitted effect of over 45% in size
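AMA1 (3D7) with his tag at 25 nM final met compounds first, then biotinylated RON2 peptide at 25 nM; detection used donor plus acceptor beads, 10 µg/mL apiece, read by AlphaScreen after 30 min at room temperature.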
Pf growth 48h: inhibits P. falciparum growth in the first generation, 48 h. Potency, µM (titrated, usually from 28.7 µM), most hits filed as inhibitors. hit rate 5.9% among 310,000. P. falciparum luciferase growth in erythrocytes, 48 h. AID 504832
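Read-out is firefly luciferase luminescence from an integrated reporter in P. falciparum, so falling signal marks reduced parasite growth. Infected erythrocytes were at 2% hematocrit and 0.1% parasitemia (final) in Albumax-supplemented RPMI 1640.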
Cycloheximide cs: counter-screen for Shiga toxin inhibitors: cycloheximide protein synthesis inhibition; cell reporter, cycloheximide protein synthesis inhibition counterscreen; max response, %; hit rate 12% among 300,000; AID 2314; in the data active = max response mostly above about 13%, no sharp cut-off; inactive = mostly below about 14%; note: read at 38.3 µM for the half of the compounds with a filed dose
SARS PLpro yeast: SARS-CoV PLP inhibition in yeast. S. cerevisiae expressing SARS-CoV PLpro, growth rescue. Potency, µM (titrated, usually from 32.9 µM), hits mostly activators. hit rate 0.19% among 330,000. AID 485353; calls by dose curve; note: nearly all actives have a fitted effect of over 55% in size
Pf growth 96h: P. falciparum growth inhibition at 96 hour, primary screen for plastid delayed-death inhibitors; hit rate 6.9% among 320,000; Potency, µM (top dose mostly 28.7 µM), most hits filed as inhibitors; P. falciparum luciferase reporter growth, 96 h
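Cell-based qHTS: luciferase-tagged P. falciparum in erythrocytes (2% hematocrit, 0.05% parasitemia final) incubated with compounds for 96 hours, 37 C, 5% CO2; luciferase detection reagent then added and luminescence measured.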
Each line names hits and unclear results; the compound was inactive in the other large screens. Unless noted, calls come from the whole dose curve; as a rule, active = well fitted curve in the direction sought with a large enough effect; inconclusive = small, poorly fitted or top-dose-only effect, or another doubt; inactive = no such curve, though single readings can be large; an effect the other way counts as inactive or inconclusive.

CCn1ccnc1CN(C)Cc1c(C(=O)N2C[C@@H](C)O[C@@H](C)C2)nc2ccc(Cl)cn12	none
CCOc1cc(N2CCOCC2)c(OCC)cc1NC(=O)c1nn(CC)c(=O)c2ccccc12	Pf growth 48h 10µM, Pf growth 96h 2.6µM (no result: Shiga inhibitor, Cycloheximide cs)
O=C(Cn1c(=O)oc2ccccc21)Nc1ccc2c(c1)OCCO2	Cycloheximide cs 18 (no result: Pf growth 96h)
CS(=O)(=O)c1ccc2nc(NC(=O)c3ccc(=O)[nH]c3)sc2c1	none
COC(=O)[C@H]1[C@H]2C[C@@H]3c4[nH]c5ccccc5c4CCN3C[C@H]2C[C@@H](OC(=O)c2cc(OC)c(OC)c(OC)c2)[C@@H]1OC	Pf growth 48h 0.38µM (no result: Shiga inhibitor, AMA1-RON2 inh, Cycloheximide cs, SARS PLpro yeast)
COCCN(CC1CCCN(C2Cc3ccccc3C2)C1)C(=O)c1ccc(C(C)=O)cc1 (stereo not given)	Pf growth 48h inconclusive
NS(=O)(=O)c1ccc2nc(NC(=O)Nc3ccc(F)cc3)sc2c1	Shiga inhibitor 54, Cycloheximide cs 46
CCOC(=O)Oc1c(OC)cc(C(=O)O[C@H]2C[C@H]3CN4CCc5c([nH]c6cc(OC)ccc56)[C@@H]4C[C@H]3[C@@H](C(=O)OC)[C@@H]2OC)cc1OC	Pf growth 48h 1.6µM, Pf growth 96h 1.3µM (no result: Shiga inhibitor, AMA1-RON2 inh, Cycloheximide cs, SARS PLpro yeast)
Cc1c(C(=O)N/N=C/C(C)C)[nH]c2c([N+](=O)[O-])cccc12	Pf growth 48h inconclusive, Pf growth 96h inconclusive
COc1ccc2c3c([nH]c2c1)[C@H]1C[C@H]2[C@H](C[C@@H](O)[C@H](OC)[C@H]2C(=O)O)CN1CC3	none (no result: Shiga inhibitor, Cycloheximide cs, SARS PLpro yeast)
O=[N+]([O-])c1cccc(-c2ccc3nnc(SCc4cccnc4)n3n2)c1	none (no result: Shiga inhibitor, Pf growth 48h, Cycloheximide cs, SARS PLpro yeast, Pf growth 96h)
CS(=O)(=O)c1ccc2nc(NC(=O)c3cccc(Cl)c3)sc2c1	none
O=C(CCn1c(=O)oc2ccccc21)Nc1ccccc1	none
Cc1cc(OC(=O)C(C)(C)C)c([N+](=O)[O-])c(=O)[nH]1	none
COC(=O)[C@H]1[C@H]2C[C@@H]3c4[nH]c5cc(OC)ccc5c4CCN3C[C@H]2C[C@@H](OC(=O)/C=C/c2cc(OC)c(OC)c(OC)c2)[C@@H]1OC	AMA1-RON2 inh inconclusive, Pf growth 48h 0.74µM, Pf growth 96h 0.93µM (no result: Shiga inhibitor, Cycloheximide cs, SARS PLpro yeast)
CS(=O)(=O)c1ccc2nc(NC(=O)c3ccc(Cl)cc3)sc2c1	Cycloheximide cs 16, Pf growth 96h inconclusive
Cc1cccc(NC(=S)NN2CCN(C)CC2)c1	none (no result: Pf growth 96h)
CCOc1cc(N2CCOCC2)c(OCC)cc1NC(=O)c1ccc2ccccc2n1	Shiga inhibitor 53, Pf growth 48h 13µM, Cycloheximide cs 28, Pf growth 96h inconclusive
COc1cc(OC)c(NC(=O)CCCn2c(=O)oc3ccccc32)cc1Cl	none
COc1ccc(S(=O)(=O)NCCC(=O)N2CCCN(C)CC2)cc1	Pf growth 96h inconclusive (no result: Shiga inhibitor, Cycloheximide cs)
CS(=O)(=O)c1ccc2nc(NC(=O)Nc3ccc(Cl)cc3)sc2c1	Pf growth 48h inconclusive, Pf growth 96h 1.2µM
O=C(Nc1nnc(SCc2ccc(F)cc2)s1)c1ccc2c(c1)C(=O)N(c1ccccc1Cl)C2=O	none
CC1CCN(C(=O)c2[nH]cnc2C(=O)N[C@@H](C)c2ccccc2)CC1	none (no result: Shiga inhibitor, Cycloheximide cs)
CCC(C)C(NC(=O)OCc1ccccc1)C(=O)NC(Cc1ccc(O)cc1)C(=O)OC (stereo not given)	Pf growth 96h inconclusive
Cc1ccnc(NC(=O)Cn2c(=O)oc3ccccc32)c1	Shiga inhibitor 60, Cycloheximide cs 20
CCCCC(NC(=O)Cc1c(C)c2cc3c(-c4ccccc4)coc3c(C)c2oc1=O)C(=O)O (stereo not given)	none
CSCCC(NC(=O)c1ccco1)C(=O)Nc1ccc(C)c(S(=O)(=O)N2CCOCC2)c1 (stereo not given)	Pf growth 48h inconclusive (no result: Shiga inhibitor, Cycloheximide cs)
O=C(O)[C@@H]1[C@H]2C[C@H]3c4[nH]c5ccccc5c4CCN3C[C@@H]2CC[C@@H]1O	Pf growth 48h inconclusive, Pf growth 96h 7.4µM (no result: Shiga inhibitor, Cycloheximide cs, SARS PLpro yeast)
COc1ccc2c3c([nH]c2c1)C1CC2C(CC(O)C(OC)C2CO)CN1CC3 (stereo not given)	none
CCOc1cc(N2CCOCC2)c(OCC)cc1NC(=O)CCS(=O)(=O)c1ccc(Cl)cc1	Pf growth 48h inconclusive, Pf growth 96h 7.4µM
O=C(CCn1c(=O)oc2ccccc21)Nc1ccc2c(c1)OCCO2	Shiga inhibitor 80, Cycloheximide cs 71
CSC(=Nc1ccccc1)C(C#N)c1nc2ccccc2[nH]1 (stereo not given)	Pf growth 48h inconclusive, Pf growth 96h inconclusive
CS(=O)(=O)c1ccc2nc(NC(=O)CCNC(=O)c3ccc(Cl)cc3)sc2c1	Pf growth 96h 4.1µM (no result: Shiga inhibitor, Cycloheximide cs)
COC(=O)[C@@H]1[C@@H]2C[C@H]3c4[nH]c5ccccc5c4CCN3C[C@@H]2CC[C@@H]1O	none (no result: Shiga inhibitor, AMA1-RON2 inh, Cycloheximide cs, SARS PLpro yeast)
O=C(C(=O)N1CCC(Cc2ccccc2)CC1)c1cccc(Br)c1	none (no result: Shiga inhibitor, Pf growth 48h, Cycloheximide cs, SARS PLpro yeast, Pf growth 96h)
COCCN(CC1CCCN(C2Cc3ccccc3C2)C1)C(=O)CCC(F)(F)F (stereo not given)	Pf growth 96h 0.41µM
COC(=O)C1[C@@H](OC)C(OC(=O)COc2ccc(OC)cc2)C[C@@H]2CN3CCc4c([nH]c5cc(OC)ccc45)[C@H]3C[C@H]12 (stereo not given in full)	Pf growth 48h 8.5µM, Pf growth 96h 6.7µM (no result: Shiga inhibitor, AMA1-RON2 inh, Cycloheximide cs, SARS PLpro yeast)
COC(=O)[C@H]1[C@H]2C[C@@H]3c4[nH]c5cc(OC)ccc5c4CCN3C[C@H]2C[C@@H](OC(=O)c2ccc(N)cc2)[C@@H]1OC	Pf growth 48h 12µM, Pf growth 96h 13µM
CC(c1ccccc1)C(Cc1nc2ccccc2[nH]1)c1nc2ccccc2[nH]1 (stereo not given)	Pf growth 48h 7.4µM (no result: AMA1-RON2 inh)
Cc1ccc(C(=O)Cc2ccccc2)o1	Pf growth 48h inconclusive (no result: Shiga inhibitor, Cycloheximide cs)
O=C1NC[C@H](CCCCN2C[C@H](Cc3ccccc3)N(CCc3ccccc3)C(=O)C2=O)N(CCc2ccc(O)cc2)C1=O	none (no result: Shiga inhibitor, Pf growth 48h, Cycloheximide cs, SARS PLpro yeast, Pf growth 96h)
COc1ccc(NC(=O)CCCn2c(=O)oc3ccccc32)cc1Cl	Shiga inhibitor 64, Cycloheximide cs 66
